The list is not random: actives were taken first. Their share in the collection is about 19%.
DT40 TDP1 no CPT = qHTS for Inhibitors of human tyrosyl-DNA phosphodiesterase 1 (TDP1): qHTS in cells in absence of CPT. DT40 Tdp1-/- hTDP1 cells, no CPT, ATP luminescence, 48 h. Potency, µM (top dose mostly 46.2 µM), inactives show at the top dose activity change, negative = growth inhibition, hits mostly inhibitors. AID 686978, 2013. 420,000 tested, 15% active; further: nearly all actives have a fitted effect of over 55% in size
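Readout: luminescence from CellTiter-Glo after 30 min in the dark at RT. Cells: DT40 Tdp1-/- with stable hTDP1, 400/well. Exposure: compounds alone, ≥48 hr, 37 °C.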
KB-3-1 tox = qHTS assay for MDR1-selective chemotherapeutics: Primary screen using the parental adenocarcinoma cell KB-3-1; AID 1347075, 2019; Potency, µM (titrated, usually from 46.1 µM), most hits filed as cytotoxic; 400,000 tested, 1.4% active; KB-3-1 viability, CellTiter-Glo ATP luminescence, 72 h; further: nearly all actives have a fitted effect of over 60% in size
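72 h, 37 °C compound treatment of KB-3-1 parental cells; CellTiter-Glo added, 10 min, luminescence read. Data corrected against DMSO-only plates and normalized before curve fitting.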
KB-V1 cytotox = qHTS assay for MDR1-selective chemotherapeutics: Primary screen using the drug-selected MDR subline cells KB-V1. KB-V1 MDR cells viability, CellTiter-Glo, 72 h. Potency, µM (titrated, usually from 46.1 µM), hits mostly cytotoxic. 400,000 tested, 3.4% active. AID 1347076, 2019; further: nearly all actives have a fitted effect of over 60% in size
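Cells of the MDR subline KB-V1 are plated, dosed with compound at multiple concentrations, and incubated 72 h at 37 degrees C; CellTiter-Glo is then added and luminescence read after 10 min.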
HT1080-NT tox = qHTS for induction of synthetic lethality in tumor cells producing 2HG: qHTS for the HT-1080-NT fibrosarcoma cell line. AID 686970, 2013. Potency, µM (doses to about 46.1 µM), for the others: top-dose activity, negative = less viability, actives largely listed as cytotoxic. 360,000 tested, 1.6% active. HT-1080-NT fibrosarcoma viability, CellTiter-Glo ATP luminescence, 48 h;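 further: NT is the 2HG producing partner of a matched IDH1 knockdown line; 0% = DMSO-treated cells and -100% = media-only wells without cells; nearly all actives have a fitted effect of over 55% in size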
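HT-1080-NT; 750 cells/well; 5% FBS RPMI; 48 h compound, 37 degrees C; CellTiter-Glo luminescence; curve fitting and curve-class assignment.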
HT1080 IDH1KD tx = qHTS for induction of synthetic lethality in tumor cells producing 2HG: qHTS for the HT-1080-IDH1KD cell line | Potency, µM (top dose mostly 46.1 µM), without a hit: at the highest dose activity, negative = toxicity, most hits filed as cytotoxic | HT-1080 IDH1 knockdown viability, ATP luminescence, 48 h | AID 686971, 2013 | 360,000 tested, 2% active;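 further: 0% = DMSO wells and -100% = cell-free medium wells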
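After a 2 h attachment period, IDH1KD HT-1080 cells took pin-transferred compound for 48 h at 37 °C; ATP-based luminescence after 10 min room-temperature reagent incubation reported viability.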
TDP1 cell CPT = qHTS for Inhibitors of human tyrosyl-DNA phosphodiesterase 1 (TDP1): qHTS in cells in presence of CPT. chicken DT40 Tdp1-/-;hTDP1 cells + 20 nM CPT, ATP luminescence, 48 h. Potency, µM (titrated, usually from 46.2 µM), for inactives: top-dose activity change, negative = growth inhibition, hits mostly inhibitors. 420,000 tested, 12% active; further: nearly all actives have a fitted effect of over 55% in size
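Cell growth measured by CellTiter-Glo luminescence after a minimum 48 h, 37 C compound exposure with 20 nM CPT in Tdp1-knockout DT40 cells stably expressing hTDP1, seeded 400/well; qHTS titration format.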
The depositor's hits bear a star; i = inactive; u = inconclusive; x = not tested or not shown; [ ] = dose if it differs, or a comment. The call rests on the fitted dose curve; in most records, active means well fitted curve in the direction sought with a large enough effect; inconclusive means small, poorly fitted or top-dose-only effect, or another doubt; inactive means no such curve, though single readings can be large; an effect the other way counts as inactive or inconclusive. Unless noted, on the % scale 0 is the no-effect control and ±100 the full control effect; potency means the concentration at half of the fitted maximal effect.

SMILES	DT40 TDP1 no CPT	KB-3-1 tox	KB-V1 cytotox	HT1080-NT tox	HT1080 IDH1KD tx	TDP1 cell CPT
O=C(NC(=S)Nc1ccccc1N1CCCC1)c1cccs1	14.6µM*	i	i	-7.5%	-2.7%	16.4µM*
CCN(CC)CCNC(=O)C(=O)Nc1ccc2c(c1)N(S(=O)(=O)c1cccs1)CCC2	16.4µM*	i	i	u	u	14.6µM*
COc1ccc(NC(=O)CSc2nc(-c3ccccc3)c3ccccc3n2)cc1	u	x	x	x	x	-12.9%
C=CCn1cn[nH]c1=S	0.2%	i	i	10.5%	16.8%	5.17µM*
COc1ccc(-n2cc(CN(C)CCO)c(-c3cccc(F)c3)n2)cc1	u	i	i	-0.3%	-0.1%	-26.1%
CN1CCc2[nH]c3ccc(Cl)cc3c2C1	-25.4%	i	u	x	x	3.7%
CCOC(=O)C1=CCN(S(=O)(=O)c2ccc(Br)cc2)C1c1ccccc1 (configuration not stated)	u	u	u	-11.9%	-17.4%	-25.8%
CCOC(=O)C1CCN(C(=O)c2ccc(OCC(=O)Nc3ccc(OCC)cc3)c(OC)c2)CC1	16.4µM*	i	i	-11.9%	-11.1%	20.6µM*
Cn1c(=O)c2c(SCC(=O)NCCc3ccccc3)nc(C3CC3)nc2n(C)c1=O	-1.2%	i	i	1.1%	-1.9%	-4.5%
Cc1nc(-c2cccc(S(=O)(=O)N3CCC(C)CC3)c2)cs1	u	i	i	-2.5%	-2.4%	u
COc1ccc(-c2nc3cnc(N4CCNCC4)nc3n(CCc3ccccc3)c2=O)cc1	20.6µM*	x	x	x	x	u
O=C(NCCCn1ccnc1)c1ccc(N2CCCCCC2)c([N+](=O)[O-])c1	u	i	i	23.1µM*	5.8µM*	18.4µM*
COc1cccc(CN(C)CC(=O)NCc2ccc(F)cc2)c1OC	-29.3%	i	i	0.2%	3.3%	-23.2%
Cn1c(C(=O)NCc2ccc3c(c2)OCO3)cc2sccc21	-14.8%	i	16.4µM*	-28.0%	-29.3%	1.8%
CCOC(=O)CSc1nc2ccc(NC(=O)COc3ccccc3)cc2s1	-18.9%	i	i	x	x	u
Cc1cccc(-c2noc(-c3ccccc3C(=O)NCc3ccco3)n2)c1	20.6µM*	i	u	-7.9%	-16.2%	20.6µM*
CCCCN(C(=O)CCC(=O)Nc1cc(C)on1)C(C(=O)NC1CCCC1)c1ccc(OCC)cc1 (configuration not stated)	16.4µM*	i	i	-20.2%	-10.9%	u
CCOc1ccc(NC(=O)CN(C)C(=O)C2=COCCO2)cc1OCC	-2.7%	i	i	-3.9%	-0.3%	-11.6%
Cc1cccc(OCCSc2nc3ccccc3n2CC(=O)N2CCOCC2)c1C	u	i	i	x	x	-22.2%
CC(=O)Oc1ccccc1N(C(C)=O)S(=O)(=O)c1ccc(C)cc1	-2.1%	i	i	-5.9%	-3.2%	-11.6%
COc1ccc(CNC(=O)CN(C)Cc2ccc(C(C)(C)C)cc2)cc1	u	i	u	-5.5%	u	u
CC1C(=O)N(Cc2cn(Cc3ccco3)nn2)CCS(=O)(=O)N1Cc1ccc(-c2cccc(N(C)C)c2)cc1 (configuration not stated)	16.4µM*	i	i	-12.2%	-12.8%	25.9µM*
CCOc1ccc(-c2ccc(NS(=O)(=O)c3cc(C)ccc3OC)cc2)nn1	23.1µM*	i	i	x	x	13µM*
CC1(C)CC(=O)C(=Cc2cn(-c3ccccc3)nc2-c2ccccc2)C(=O)C1	23.1µM*	i	u	2.3%	15.1%	23.1µM*
COc1cc(=O)n2c(c1C(=O)NCc1nonc1C)CCN(C(=O)c1cccc(C)c1C)CC2	-22.7%	x	x	x	x	3.8%
SMILES	DT40 TDP1 no CPT	KB-3-1 tox	KB-V1 cytotox	HT1080-NT tox	HT1080 IDH1KD tx	TDP1 cell CPT
O=C(CN(C(=O)CCC(=O)Nc1ccccn1)C1CCCC1)NCc1ccccc1	-15.4%	i	i	14.5%	12.9%	3.7%
O=C(O)CSc1nc2ccccc2[nH]1	u	i	i	1.3%	1.9%	u
COc1cc(CN(C(=O)c2ccccc2)c2ccccn2)cc(OC)c1OC	u	i	i	x	x	u
Cc1ccc(-n2ncc(C(=O)NCCN3CCCC3)c2C2CCN(C(=O)OC(C)(C)C)CC2)cc1C	u	i	i	x	x	16.4µM*
Cc1ccc(-c2n[nH]c(=S)n2C)cc1Cl	u	4.11µM*	2.91µM*	11.3%	19.8%	-12.9%
CCOc1ccccc1OCc1nn2c(COc3ccccc3)nnc2s1	12.6µM*	i	i	7.0%	5.9%	15.8µM*
NC(=S)N/N=C/c1cccc(Br)c1	u	u	8.2µM*	0.0%	-2.7%	u
CCn1cc(C(=O)O)c(=O)c2cc(F)c(N/N=C/c3ccccc3)cc21	13µM*	u	7.31µM*	-4.2%	-17.8%	u
COCCCNCCCOc1ccc(Cl)cc1C(C)(C)C	18.4µM*	u	25.9µM*	u	20.6µM*	11.6µM*
Cc1c(C(=O)Nc2ccccc2Cl)oc2ccc(S(=O)(=O)N3CCCCCC3)cc12	13µM*	i	i	x	x	5.8µM*
CC(C)Cn1c(N)c(C(=O)COC(=O)c2cnccn2)c(=O)n(C)c1=O	-16.4%	i	i	4.7%	3.1%	u

Compound activity (PubChem)
